# High-throughput results (PubChem BioAssay)
# DT40 TDP1 CPT: DT40-hTDP1 cell growth loss with CPT; chicken DT40 Tdp1-/-;hTDP1 cells + 20 nM CPT, ATP luminescence, 48 h; Potency, µM (titrated, usually from 46.2 µM), usual class: inhibitors; 12% of 420,000 active; also: nearly all actives have a fitted effect of over 55% in size
#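 Chicken DT40 Tdp1-/- cells complemented with human TDP1, 400 cells/well, exposed to compounds plus 20 nM camptothecin for at least 48 h at 37 C; viability read as ATP content by CellTiter-Glo luminescence.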
# DT40 TDP1 no CPT: qHTS for Inhibitors of human tyrosyl-DNA phosphodiesterase 1 (TDP1): qHTS in cells in absence of CPT; DT40 Tdp1-/- hTDP1 cells, no CPT, ATP luminescence, 48 h; Potency, µM (series often up to 46.2 µM), usual class: inhibitors; 15% of 420,000 active; AID 686978, 2013; also: nearly all actives have a fitted effect of over 55% in size
#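 No-CPT arm: Tdp1-/-;hTDP1 DT40 cells (400/well) plus compounds, incubated ≥48 hr at 37 °C. Readout CellTiter-Glo luminescence.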
# ATXN2 expr inh: ATXN2 expression inhibition; Potency, µM (titrated, usually from 57 µM), hits mostly inhibitors; AID 1745845; 0.72% of 360,000 active; HEK-293 ATXN2-luciferase reporter, luminescence, 24 h; also: nearly all actives have a fitted effect of over 55% in size
#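 qHTS (up to 57 uM final) was run with 24 h compound exposure of reporter cells at 37 °C. Each well was multiplexed: SteadyGlo luminescence measured ATXN2-luciferase expression after a fluorogenic Gly-Phe-AFC viability readout (25 uM final).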
# HepG2 tox: HepG2 cytotoxicity, counter-screen for TGF-b inhibitors | HepG2 CAGA-GFP viability, ATP luminescence, 18 h | Potency, µM (series often up to 46.1 µM), most hits filed as cytotoxic | 0.76% of 410,000 active
#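 HepG2 CAGA-GFP cells (1000/well, DMEM with 1% FBS) received compound, then TGF-beta at 500 pg/mL final, and were incubated 18 hours at 37 degrees C. Viability was read by CellTiter-Glo luminescence. Media-only wells were set as complete cell-killing and DMSO as no toxicity.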
# ATXN viability: cell viability loss in ATXN counter-screen; S2 cells (HEK-293 line with an ATXN2-luciferase reporter) viability, CellTiter-Fluor protease fluorescence, 24 h; 0.49% of 400,000 active; Potency, µM (titrated, usually from 56.7 µM), most hits filed as cytotoxic; AID 651635; also: nearly all actives have a fitted effect of over 40% in size
# TGFb SMAD3 inh: blocks TGF-b signaling | HepG2 CAGA-GFP TGF-b/SMAD3 reporter, GFP fluorescence, 18 h; TGF-beta stimulated, 500 pg/mL final | 1.2% of 410,000 active | Potency, µM (top dose mostly 46.1 µM), most hits filed as inhibitors; also: nearly all actives have a fitted effect of over 65% in size
#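 First, reporter cells (HEPG2 CAGA-GFP) rested 2 h at 37 degrees C. Next, compounds were pinned in and TGF-beta added to 500 pg/mL final. After 18 h, GFP was imaged per cell and summed per well.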
# A number is an active result; i = inactive; ? = inconclusive; nt = not tested or not shown; [ ] = another dose, or the depositor's remark. Most compounds without a hit are left out; they make up all but 17% or so of the library. Calls follow the shape of the dose curve; as a rule, active = well fitted curve in the direction sought with a large enough effect; inconclusive = small, poorly fitted or top-dose-only effect, or another doubt; inactive = no such curve, though single readings can be large; an effect the other way counts as inactive or inconclusive.
SMILES,DT40 TDP1 CPT,DT40 TDP1 no CPT,ATXN2 expr inh,HepG2 tox,ATXN viability,TGFb SMAD3 inh
CN(C)CCCNc1c2c(nc3cc(-c4cccc(F)c4)nn13)CCC2,i,i,nt,i,i,i
CC1(C)OC(=O)C2=C(C[C@@H](C3CCCCC3)O[C@H]2c2ccc(F)cc2)O1,i,?,i,i,i,?
COc1cc(C(=O)N=c2sc3ccccc3n2C)cc(OC)c1OC,7.3µM,8.2µM,nt,i,?,i
CCOc1ccccc1CN1CCCC(c2nc(C)ncc2-c2ccc(F)cc2)C1 (stereo not given),?,18µM,nt,nt,i,nt
Cn1c(N)c(S(=O)(=O)N2CCN(c3ccccc3)CC2)c(=O)n(C)c1=O,i,i,i,i,i,i
COc1ccc(-c2cc(C(=O)NCCc3ccccc3)c3c(-c4ccccc4)[nH]nc3n2)cc1OC,16µM,?,i,i,i,?
Cc1ccc(C)c(N(CC(=O)NC2CCCCC2)C(=O)c2snc(C(N)=O)c2N)c1,?,i,i,i,i,i
O=C(CSc1cn(CCNC(=O)c2ccccc2F)c2ccccc12)Nc1ccc(F)cc1,23µM,23µM,i,i,?,?
COc1c2c(c(OC)c3ccccc13)[C@@]1(OC2)O[C@H](CCO)C[C@H](O)[C@H]1O,i,i,i,i,i,i
COCCCn1c(SCc2ccc(OC)cc2)nc2cc(OC)c(OC)cc2c1=N,i,?,i,i,i,i
S=C(NCCc1ccccc1)NC1CC2CCC(C1)N2Cc1ccccc1 (stereo not given),?,?,i[11.3 µM],i,i,i
Cc1ccc(NC(=O)Nc2c(Cl)cccc2Cl)cn1,?,10.3µM,nt,i,?,i
CN(CC1COCCO1)C(=O)c1cnn(-c2ncc3c(n2)-c2ccccc2CC3)c1C1CC1 (stereo not given),?,i,nt,nt,i,nt
CC(C)(CNS(=O)(=O)c1ccc(Br)s1)N1CCOCC1,i,i,i,i,?,i
O=C(O)c1cc(O)ccc1N=Nc1ccccc1,?,16µM,nt,i,i,i
CN(C)c1ccc(C(O)Cc2nc3ccccc3n2C)cc1 (stereo not given),i,i,i,i,i,i
O=C(CSc1n[nH]c(-c2ccccn2)n1)Nc1ccc(F)cc1,?,7.3µM,?,i,i,i
CCOc1cccc2sc(=NC(=O)CCS(=O)(=O)c3ccccc3)n(CC)c12,?,12µM,i,i,i,i
O=C(CCS(=O)(=O)c1ccc(Br)s1)Nc1c(F)cccc1F,i,i,i,i,i,i
CCC(C)[C@H](NC(=O)N1CCN(c2cccc(C(F)(F)F)c2)CC1)C(=O)OC (stereo not given in full),15µM,21µM,i,i,i,i
Cc1ccc(Nc2nc(-c3c(C)nc4ncccn34)cs2)cc1,0.018µM,0.0065µM,i,i,?,?
COCCn1c(CN2CCN(c3cccc(Cl)c3)CC2)nc2c1c(=O)n(C)c(=O)n2C,8.2µM,13µM,i,i,?,i
O=C(Nc1ccc2oc(-c3cccnc3)nc2c1)c1ccc(-c2ccccc2)o1,12µM,9.2µM,nt,i,nt,?
CCc1ccc2nc(N=C(N)N)nc(C)c2c1,10µM,7.3µM,?,i,?,i
COc1ccc(S(=O)(=O)N2CCN(C(=O)c3cc(-c4ccc(C)cc4)n[nH]3)CC2)cc1,25.9µM,?,i,i,i,i
SMILES,DT40 TDP1 CPT,DT40 TDP1 no CPT,ATXN2 expr inh,HepG2 tox,ATXN viability,TGFb SMAD3 inh
N#CCSc1nnc(SCC#N)s1,i,i,i,i,i,i
Cc1ccc(S(=O)(=O)N2CCC(=O)N(C(COCc3cccc(Cl)c3)Cc3ccccc3)CC2)cc1 (stereo not given),i,18µM,i,i,i,i
Cc1nc2cncnc2n(Cc2ccccc2Cl)c1=O,i,i,nt,nt,nt,nt
O=c1c(CCc2ccccc2)nc2cnc(Oc3ccccc3)nc2n1C[C@H]1CCCO1,?,18.4µM,nt,nt,nt,nt
O=C(N/N=C/c1ccc(F)cc1)c1c(O)c2ccccc2[nH]c1=O,4.6µM,5.2µM,i,i,i,i
CC(=O)O[C@@]12CO[C@@H]1C[C@H](O)[C@@]1(C)C(=O)[C@H](O)C3=C(C)[C@@H](OC(=O)C(O)[C@@H](NC(=O)OC(C)(C)C)c4ccccc4)C[C@@](O)([C@@H](OC(=O)c4ccccc4)[C@H]21)C3(C)C (stereo not given in full),nt,nt,nt,i,nt,i
COc1ccc(OC)c(C=C2CCc3ccccc3C2=O)c1,21µM,?,i,i,?,i
Cc1nc2sc(C(N)=O)c(N)c2c(-c2ccc(Br)cc2)c1C(=O)Nc1ccc(Cl)cc1,?,?,31.6µM,i,?,?
CCC1CN(C(=O)N2CCC(C(=O)NCc3ccccc3F)CC2)c2ccccc2O1 (stereo not given),?,15µM,nt,i,nt,i
CC(C)(O)C#Cc1ccc(C(=O)Nc2ccc3c(c2)OCO3)s1,?,i,i,i,i,i
CCOC(=O)c1nc(Nc2ccc(C(=O)O)cc2)c2ccccc2n1,i,i,i,i,i,i
O=S(=O)(c1ccc(Cl)c(NC(=S)N/N=C/c2ccc(O)cc2)c1)N1CCOCC1,4.11µM,4.61µM,?,i,?,?
O=S(=O)(c1ccc(F)cc1)c1nc(-c2ccco2)oc1NCCCn1ccnc1,i,i,nt,i,i,i
CC(C)c1ccc(NC(=O)C2CCC(CNC(=O)[C@@H]3Cc4ccccc4CN3)CC2)cc1 (stereo not given in full),?,?,i,i,i,i
COc1ccc(CN2CCN(C(=O)CCC(=O)Nc3nnc(C4CCCCC4)s3)CC2)cc1F,16µM,?,i,i,i,?
O=C(Nc1ccccc1F)C(Cc1ccccc1)N1Cc2ccccc2C1=O (stereo not given),i,i,nt,i,nt,i
Cc1cc2n(n1)CCC(=O)N2Cc1ccc(C(=O)Nc2cccc(C(F)(F)F)c2)cc1,15µM,15µM,i,i,i,i
COc1ccc2c(C=Nc3c(C)n(C)n(-c4ccccc4)c3=O)c(O)n(Cc3ccco3)c(=O)c2c1,18.4µM,?,i,i,i,i
O=c1cc(-c2ccncc2)oc2c1ccc1ccccc12,?,23µM,?,i,?,?
NS(=O)(=O)c1ccc(CCNC(=O)c2cc([N+](=O)[O-])ccc2N2CCCCC2)cc1,i,?,i,i,i,i
C[C@@H]1CCCCCCCCC(=O)OCCN1C(=O)OC(C)(C)C,16µM,?,i,i,?,i
COc1ccc(C(=O)NCCn2cc(SCC(=O)Nc3ccc(C)cc3)c3ccccc32)cc1,?,?,?,i,?,?
Cc1c(Cl)cccc1NC(=O)CC(c1cccs1)N1Cc2ccccc2C1=O (stereo not given),16µM,?,i,i,i,?
NC(CO)c1csc(Nc2ccc(C(=O)c3ccccc3)cc2)n1 (stereo not given),i,?,i,i,i,i
CC1CCC(C(C)C)C(OC(=O)C[n+]2cc(-c3ccc(Cl)cc3)n3c2CCC3)C1 (stereo not given),2.9µM,2.3µM,?,i,i,11µM
